Assay outcomes deposited in PubChem BioAssay by several laboratories.
Compounds with a hit are over-represented: about 4.4% of the library has one in this group of screens.
PfHsp90 set2 – growth inhibition of yeast expressing Plasmodium Hsp90 | AID 504621 | inhibition, % at 9.4 µM | S. cerevisiae expressing PfHsp90, BacTiter-Glo ATP, 48 h; yeast lacking PDR1 and PDR3 efflux regulators | 0.32% of 310,000 active;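 active = every replicate shows inhibition above about 80%, whatever the replicate mean, limit read from the data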;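 note: 0% = DMSO neutral controls and 100% = 20 µM radicicol positive controls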
Mot1-301 SUMO – blocks SUMOylation pathway, rescuing yeast Mot1-301 growth; S. cerevisiae Mot1-301 growth rescue, ATP luminescence, 38.5C; percent above DMSO median, 100 means doubled; growth rescue, % at 18.8 µM; 1% of 320,000 active;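 active = every valid replicate shows activation above 250% relative to neutral control wells; inactive = the rest, any valid replicate at or below 250%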;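 note: OY570 slx delta 5 strain wells were the positive control but not used for scaling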
tim23-1 inh – inhibits growth of tim23-1 mutant yeast; S. cerevisiae tim23-1 growth, BacTiter-Glo luminescence, 24 h; inhibition, % at 20 µM; 1.3% of 330,000 active; AID 463212;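 active = growth inhibition of the mutant yeast at or above 50%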;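 note: temperature-sensitive mutant grown at 25 °C; plate controls were DMSO-treated mutant yeast for no effect and medium wells lacking yeast for full effect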
TIM10 inh – inhibits growth of TIM10 yeast strain. 1.4% of 330,000 active. S. cerevisiae TIM10 strain growth, BacTiter-Glo luminescence, 24 h. inhibition, % at 10 µM. AID 463195;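 active = inhibition of 40% or more at the single tested concentration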;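 note: wild-type TIM10 isogenic control strain grown at permissive 25 °C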
tim10-1 inh – growth inhibitors of tim10-1 mutant yeast; S. cerevisiae tim10-1 ts strain growth, BacTiter-Glo, 24 h; 2.2% of 330,000 active; inhibition, % at 20 µM; AID 463190;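 active = inhibition of at least 40%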;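 note: mutant grown at 25 °C; 0% = DMSO wells with yeast and 100% = wells holding no yeast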
tim10-1 confirm – confirmation of tim10-1 mutant yeast growth inhibitors | shares compounds with tim10-1 inh | S. cerevisiae tim10-1 ts strain growth, BacTiter-Glo, 24 h | inhibition, % at 20 µM | 56% of 7,400 active | AID 463213;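 active = inhibition of yeast growth at or above a set limit in either of two repeat tests at 20 µM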;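 note: tim10-1 mutant grown at permissive 25 °C to find synthetic lethal compounds; 0% = DMSO yeast wells and 100% = medium wells without yeast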
TIM10 conf – TIM10 yeast growth inhibition, confirmed. shares compounds with TIM10 inh. S. cerevisiae tim10 strain growth, BacTiter-Glo luminescence, 24 h. inhibition, % at 10 µM. 63% of 4,600 active;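 active = inhibition of yeast growth at or above a set limit in either of two replicates at 10 µM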;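 note: this counterscreen used the strain with wild-type TIM10; 0% = yeast with DMSO and 100% = medium wells lacking yeast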
tim23-1 confirm – tim23-1 yeast growth inhibition, confirmed; 83% of 4,400 active; AID 463218; S. cerevisiae tim23-1 growth, BacTiter-Glo luminescence, 24 h; inhibition, % at 20 µM; shares compounds with tim23-1 inh;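 active = inhibition above about 39% in either of two replicate wells at 20 µM, limit read from the data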;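 note: temperature-sensitive tim23-1 mutant grown at 25 °C; 0% = DMSO wells with yeast and 100% = medium wells without yeast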
* = called active by the depositor; · = not tested or not shown.

SMILES	PfHsp90 set2	Mot1-301 SUMO	tim23-1 inh	TIM10 inh	tim10-1 inh	tim10-1 confirm	tim23-1 confirm	others
COc1ccc(NC(=O)CCC(=O)N/N=C/c2ccc([N+](=O)[O-])s2)cc1	116*	82	62*	83*	50*	39*	62*	TIM10 conf=25
O=C(COc1cccnc1[N+](=O)[O-])NCc1ccccc1	62	244	20	-1	25	·	·
COc1ccc(CC(=O)Nc2ccncc2Cl)cc1	-10	32	11	6	9	·	·
CCCCCCCCCCCCCCCC[n+]1cccc(C(=O)N(CC)CC)c1	107*	-37	60*	25	96*	94*	79*
NC(=O)c1cc([N+](=O)[O-])ccc1NCc1ccc(F)cc1	-8	-4	14	-3	7	·	·
COc1ccc(NC(=O)CNC(=O)CC23CC4CC(CC(C4)C2)C3)c(OC)c1	-2	·	31	6	25	·	·
Cc1cccc(/C(N)=N/OC(=O)c2ccoc2C)c1	-48	-13	67*	55*	44*	55*	50*	TIM10 conf=39*
CCOC(=O)N/N=C\c1ccc([N+](=O)[O-])s1	17	18	87*	32	53*	38*	66*
CC1CCN(S(=O)(=O)c2ccc(NC(=O)c3ccncc3)cc2)CC1	-37	-9	30	18	37	·	·
O=C(Nc1nc(-c2ccco2)c(-c2ccco2)s1)C1CCC1	-16	20	66*	46*	45*	59*	60*	TIM10 conf=48*
Cc1c(/C=N/NC(=O)C(C)(C)Oc2ccc(Cl)cc2)cnn1C	16	-25	2	1	6	·	·
COc1ccc(/C=C2\C(=O)OCc3cc(OC)c(OC)cc32)cc1OC	-1	-2	23	27	23	·	·
CC(C1CC1)N(Cc1ccccc1)C(=S)Nc1ccccc1Cl (stereo unspecified)	-42	-6	43	33	33	·	·
CCN(CC)CCNC(=O)c1c(C)n(-c2ccccc2)c2cc(Br)c(OC)cc12	4	-2	15	3	29	·	·
O=[N+]([O-])c1cc(F)cc(F)c1Nc1ccc(F)cc1	-14	·	·	·	·	·	·
COc1ccc(-c2csc(NC3OC(=O)c4c3ccc(OC)c4OC)n2)cc1OC (stereo unspecified)	8	-11	0	-4	-8	·	·
O=c1[nH]cnc2c1nc(NCc1ccccc1)n2C1O[C@@H](CO)[C@H](O)[C@@H]1O (stereo partly specified)	-3	-6	-10	1	-16	·	·
Cc1nc2ccc(NS(=O)(=O)c3c(F)cccc3F)cc2s1	-9	17	22	4	9	·	·
Cc1ccc(/C(N)=N/OC(=O)c2ccc(Cl)cc2Cl)cc1	-100	7	80*	88*	47*	25	44*	TIM10 conf=-1
O=S(=O)(c1ccc2nc(Nc3ccccc3)ccc2c1)N1CCCCC1	-5	-13	50*	23	50*	30	42*
Cc1ccc2[nH]c(C(=O)N3CCN(c4cccc(Cl)c4)CC3)cc2c1	-18	8	7	1	30	·	·
O=C(CCC(=O)Nc1ccc(Cl)cc1Cl)N/N=C/c1ccc([N+](=O)[O-])o1	·	-2	92*	45*	64*	43*	88*	TIM10 conf=51*
Cc1c(NC(=O)/C(C#N)=C/c2ccc(-c3cc(Cl)ccc3Cl)o2)c(=O)n(-c2ccccc2)n1C	-9	-1	17	17	18	·	·
COc1ccccc1N1CCN(C2CCCN(Cc3cccc(O)c3)C2)CC1 (stereo unspecified)	8	16	5	-16	2	·	·
N#C/C(=C\c1cccc(Br)c1)C(=O)N1CCCCC1	-122	10	81*	63*	70*	68*	73*	TIM10 conf=74*
SMILES	PfHsp90 set2	Mot1-301 SUMO	tim23-1 inh	TIM10 inh	tim10-1 inh	tim10-1 confirm	tim23-1 confirm	others
CCCN1C(C)C(C(=O)OCC)=CN(Cc2cccc(I)c2)S1(=O)=O (stereo unspecified)	9	·	35	-4	15	·	·
N/C(=N\OC(=O)c1cc([N+](=O)[O-])ccc1Cl)c1cccnc1	-2	-34	14	30	19	·	·
CCN1CCN(CCCNC(=O)c2ccc(/C=C3/Oc4ccccc4N(Cc4cccc(C)c4)C3=O)cc2)CC1	35	40	57*	-2	49*	7	48*
CC/C(=N\NC(=S)Nc1ccc(OC)cc1)c1ccc(OC(F)F)cc1	-19	-4	53*	34	54*	46*	43*
CSCCC(NC(=O)c1ccco1)C(=O)NCC(c1ccccc1)N(C)C (stereo unspecified)	-5	-19	-36	-15	-20	·	·
COc1ccc(-c2cc(C(=O)N3CCCCCC3)c3ccccc3n2)c(OC)c1	9	9	54*	22	42*	22	48*
COc1ccc(-c2nnc(N3CCCCC3)c3ccccc23)cc1	-8	-3	60*	29	51*	47*	55*
CCOC(=O)Cn1c(S(=O)(=O)Cc2ccc(Cl)cc2)nc(-c2ccccc2)c1-c1ccccc1	-7	-2	33	12	21	·	·
CC1(C)Cc2ccccc2-c2nc3n(c(=O)c21)CCS3	-20	162	35	-4	39	·	·
CSCc1c(C(=O)OCC(=O)c2ccc[nH]2)oc2ccccc12	·	·	59*	67*	51*	19	74*	TIM10 conf=63*
Cc1ccc(C(=O)Nc2scc(-c3ccccc3)c2C(=O)O)cc1	35	-26	86*	82*	85*	83*	87*	TIM10 conf=91*
C(=N\Nc1nc(N2CCOCC2)nc(N2CCOCC2)n1)/c1ccco1	·	6	6	9	-8	·	·
CCCCCCOc1ccc(N2C(=O)CC(N3CCN(CCN=CC4=C(O)CC(C)(C)CC4=O)CC3)C2=O)cc1 (stereo unspecified)	24	-7	19	22	32	·	·
Cc1cccc(C(=O)O/N=C2/CC3CCC2(C)C3(C)C)c1 (stereo unspecified)	22	27	59*	65*	50*	65*	66*	TIM10 conf=70*
CCc1ccc(S(=O)(=O)Nc2ccc(-c3nc4cccnc4s3)cc2)s1	-6	9	18	1	12	·	·
O=C(O)Cc1ccc(N=Cc2c(O)ccc3ccccc23)cc1	11	-2	34	20	-9	·	·
C=CCc1cccc(/C=N/NC(=O)c2ccccc2Br)c1O	4	-1	62*	64*	44*	19	61*	TIM10 conf=58*
COC(=O)C1CCN(C(=O)c2ccc3nccnc3c2)CC1	-3	-13	-7	6	-4	·	·
Cc1ccc2c(c1)/C(=C/c1ccc(F)cc1)C(=O)N2	-4	-6	62*	66*	59*	71*	50*	TIM10 conf=77*
CC(C)CN1C(=O)/C(=C(/C#N)C(=O)NC2CCCCC2)c2ccccc21	·	·	64*	79*	72*	71*	50*	TIM10 conf=79*
CCN(c1ccccc1)S(=O)(=O)c1ccc(C(=O)NCC(=O)Nc2ccc(F)c(F)c2F)cc1	·	507	12	3	5	·	·
